# Columns and labels:
# Experiment in all cases: DAPPL (digital affinity profiling via proximity ligation, sequencing); 10 mM Tris-HCl pH 7.5, 50 mM NaCl, 1 mM DTT, 4% glycerol, room temperature, 30 min; GST-TFs on glutathione beads, 16-mer random dsDNA library, 0.1% formaldehyde crosslink after washing; high values mean tight binding
# [1] = molecular target: T1, FLI1 (Homo sapiens, UniProt Q01543 1-452); conditions: protein: recombinant; tags: N-terminal GST; dsDNA, one strand shown
# T1 sequence: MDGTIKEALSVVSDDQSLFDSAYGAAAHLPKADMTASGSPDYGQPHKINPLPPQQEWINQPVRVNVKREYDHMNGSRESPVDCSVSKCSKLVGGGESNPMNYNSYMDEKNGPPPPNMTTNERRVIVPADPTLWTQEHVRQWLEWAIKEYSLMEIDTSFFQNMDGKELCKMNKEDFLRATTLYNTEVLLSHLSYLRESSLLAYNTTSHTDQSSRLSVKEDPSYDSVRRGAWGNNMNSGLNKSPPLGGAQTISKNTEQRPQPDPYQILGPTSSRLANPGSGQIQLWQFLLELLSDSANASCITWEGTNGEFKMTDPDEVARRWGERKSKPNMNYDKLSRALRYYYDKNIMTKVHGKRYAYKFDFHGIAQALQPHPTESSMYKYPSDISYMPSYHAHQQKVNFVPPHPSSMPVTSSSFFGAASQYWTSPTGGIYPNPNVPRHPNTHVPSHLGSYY
# Procedure, shortened: (§1)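 GST fusions of human transcription factors were expressed in yeast and captured with glutathione beads. Once given DNA barcodes and pooled alongside a tag-only sample, they were incubated for 30 min at room temperature with 200 nmole of a random double-stranded 16-mer DNA library in Tris/NaCl/DTT/glycerol buffer, then washed, crosslinked (0.1% formaldehyde), proximity-ligated, PCR-amplified and sequenced on an Illumina NextSeq500. The binding signal of each hexamer is its read frequency for a factor divided by its frequency for the tag-only sample.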
# [2] = molecular target: T2, ELK1 (Homo sapiens, UniProt P19419 1-428); conditions: protein: recombinant; tags: N-terminal GST; dsDNA, one strand shown
# T2 sequence: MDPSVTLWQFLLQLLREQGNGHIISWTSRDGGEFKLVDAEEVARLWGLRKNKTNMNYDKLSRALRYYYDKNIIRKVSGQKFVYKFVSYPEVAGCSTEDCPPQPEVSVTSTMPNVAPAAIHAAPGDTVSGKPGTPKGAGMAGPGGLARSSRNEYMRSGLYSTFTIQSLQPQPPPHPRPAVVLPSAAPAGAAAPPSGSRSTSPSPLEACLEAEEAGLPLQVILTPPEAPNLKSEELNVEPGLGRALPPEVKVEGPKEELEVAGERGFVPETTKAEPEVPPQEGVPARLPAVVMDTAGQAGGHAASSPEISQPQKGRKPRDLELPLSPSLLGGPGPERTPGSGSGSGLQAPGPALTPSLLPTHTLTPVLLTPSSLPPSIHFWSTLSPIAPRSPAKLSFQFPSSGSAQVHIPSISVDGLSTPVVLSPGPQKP
# Procedure, shortened: as §1
# [3] = molecular target: T3, GABPA (Homo sapiens, UniProt Q06546 1-454); conditions: protein: recombinant; tags: N-terminal GST; dsDNA, one strand shown
# T3 sequence: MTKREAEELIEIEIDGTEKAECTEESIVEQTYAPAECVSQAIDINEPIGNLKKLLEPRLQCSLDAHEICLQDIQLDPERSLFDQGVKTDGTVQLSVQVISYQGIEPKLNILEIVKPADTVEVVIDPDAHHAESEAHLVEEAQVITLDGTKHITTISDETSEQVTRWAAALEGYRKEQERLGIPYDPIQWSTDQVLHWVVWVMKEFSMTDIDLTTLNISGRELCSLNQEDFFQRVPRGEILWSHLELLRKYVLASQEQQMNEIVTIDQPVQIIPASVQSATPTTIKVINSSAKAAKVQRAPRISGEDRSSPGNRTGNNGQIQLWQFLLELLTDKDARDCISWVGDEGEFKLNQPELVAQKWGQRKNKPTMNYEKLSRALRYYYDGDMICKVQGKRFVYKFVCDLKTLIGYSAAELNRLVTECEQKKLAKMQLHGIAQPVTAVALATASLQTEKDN
# Procedure, shortened: as §1
# [4] = molecular target: T4, ERG (Homo sapiens, UniProt P11308 1-479); conditions: protein: recombinant; tags: N-terminal GST; dsDNA, one strand shown
# T4 sequence: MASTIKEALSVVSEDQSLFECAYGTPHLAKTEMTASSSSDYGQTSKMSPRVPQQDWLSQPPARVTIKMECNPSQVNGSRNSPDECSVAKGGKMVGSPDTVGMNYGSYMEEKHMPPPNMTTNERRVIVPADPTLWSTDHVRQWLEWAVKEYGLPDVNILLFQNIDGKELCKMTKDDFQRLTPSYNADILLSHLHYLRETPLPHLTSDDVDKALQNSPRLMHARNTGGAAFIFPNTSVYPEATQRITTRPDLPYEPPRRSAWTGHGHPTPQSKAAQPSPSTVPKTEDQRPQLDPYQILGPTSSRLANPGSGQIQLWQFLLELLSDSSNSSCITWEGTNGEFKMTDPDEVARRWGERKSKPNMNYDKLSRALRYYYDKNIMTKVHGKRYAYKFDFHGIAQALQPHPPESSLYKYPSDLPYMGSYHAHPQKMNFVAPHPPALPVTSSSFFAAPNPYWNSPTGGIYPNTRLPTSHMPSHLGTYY
# Procedure, shortened: as §1
# [5] = molecular target: ELF1 (Homo sapiens, UniProt P32519 1-619); conditions: protein: recombinant; tags: N-terminal GST; dsDNA, one strand shown
# Procedure, shortened: as §1
# [6] = molecular target: T5, EHF (Homo sapiens, UniProt Q9NZC4 1-300); conditions: protein: recombinant; tags: N-terminal GST; dsDNA, one strand shown
# T5 sequence: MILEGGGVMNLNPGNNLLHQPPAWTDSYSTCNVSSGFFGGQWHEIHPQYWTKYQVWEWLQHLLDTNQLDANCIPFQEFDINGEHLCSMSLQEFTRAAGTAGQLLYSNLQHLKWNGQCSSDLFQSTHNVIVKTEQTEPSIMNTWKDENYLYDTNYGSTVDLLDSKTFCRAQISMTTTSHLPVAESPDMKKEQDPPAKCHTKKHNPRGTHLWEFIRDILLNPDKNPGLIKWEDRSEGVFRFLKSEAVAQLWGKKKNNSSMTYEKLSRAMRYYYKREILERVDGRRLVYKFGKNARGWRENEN
# Procedure, shortened: as §1
# [7] = molecular target: SPI1 (Homo sapiens, UniProt P17947 1-270); conditions: protein: recombinant; tags: N-terminal GST; dsDNA, one strand shown
# Procedure, shortened: as §1
# [8] = molecular target: SPIB (Homo sapiens, UniProt Q01892 1-262); conditions: protein: recombinant; tags: N-terminal GST; dsDNA, one strand shown
# Procedure, shortened: as §1
# [9] = molecular target: T6, ELK3 (Homo sapiens, UniProt P41970 1-407); conditions: protein: recombinant; tags: N-terminal GST; dsDNA, one strand shown
# T6 sequence: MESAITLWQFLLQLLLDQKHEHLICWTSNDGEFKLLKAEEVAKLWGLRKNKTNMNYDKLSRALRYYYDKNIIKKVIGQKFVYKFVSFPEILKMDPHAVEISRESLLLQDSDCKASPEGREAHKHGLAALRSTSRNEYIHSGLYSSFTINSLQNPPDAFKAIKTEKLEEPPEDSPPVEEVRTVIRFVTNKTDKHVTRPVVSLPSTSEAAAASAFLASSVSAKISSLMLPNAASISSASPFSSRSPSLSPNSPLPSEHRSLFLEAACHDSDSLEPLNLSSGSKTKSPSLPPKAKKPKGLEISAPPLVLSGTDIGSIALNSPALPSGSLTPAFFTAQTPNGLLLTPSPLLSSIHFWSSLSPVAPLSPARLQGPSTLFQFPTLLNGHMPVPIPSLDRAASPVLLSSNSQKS
# Procedure, shortened: as §1
# [10] = molecular target: T7, FEV (Homo sapiens, UniProt Q99581 1-238); conditions: protein: recombinant; tags: N-terminal GST; dsDNA, one strand shown
# T7 sequence: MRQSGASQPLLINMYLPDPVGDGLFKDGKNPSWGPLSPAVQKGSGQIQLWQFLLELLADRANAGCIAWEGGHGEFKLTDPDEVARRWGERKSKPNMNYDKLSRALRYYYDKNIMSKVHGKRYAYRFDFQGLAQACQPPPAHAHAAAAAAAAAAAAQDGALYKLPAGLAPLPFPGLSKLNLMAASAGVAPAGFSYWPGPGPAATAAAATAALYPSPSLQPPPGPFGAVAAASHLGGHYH
# Procedure, shortened: as §1
# [11] = molecular target: ETV5 (Homo sapiens, UniProt P41161 1-510); conditions: protein: recombinant; tags: N-terminal GST; dsDNA, one strand shown
# Procedure, shortened: as §1
# [12] = molecular target: HSF1 (Homo sapiens, UniProt Q00613 1-529); conditions: protein: recombinant; tags: N-terminal GST; chain copies: 3; dsDNA, one strand shown
# Procedure, shortened: as §1
# [13] = molecular target: T8, SPIC (Homo sapiens, UniProt Q8N5J4 1-248); conditions: protein: recombinant; tags: N-terminal GST; dsDNA, one strand shown
# T8 sequence: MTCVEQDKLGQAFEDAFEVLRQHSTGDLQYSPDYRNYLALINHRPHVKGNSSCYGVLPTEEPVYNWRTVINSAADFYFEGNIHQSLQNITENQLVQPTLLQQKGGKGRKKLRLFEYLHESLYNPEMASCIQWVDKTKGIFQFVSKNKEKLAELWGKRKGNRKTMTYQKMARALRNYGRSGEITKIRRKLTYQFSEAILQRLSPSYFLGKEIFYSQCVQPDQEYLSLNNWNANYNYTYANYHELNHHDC
# Procedure, shortened: as §1
# [14] = molecular target: ELF4 (Homo sapiens, UniProt Q99607 1-663); conditions: protein: recombinant; tags: N-terminal GST; dsDNA, one strand shown
# Procedure, shortened: as §1
# [15] = molecular target: T9, ELK4 (Homo sapiens, UniProt P28324-2 1-405); conditions: protein: recombinant; tags: N-terminal GST; dsDNA, one strand shown
# T9 sequence: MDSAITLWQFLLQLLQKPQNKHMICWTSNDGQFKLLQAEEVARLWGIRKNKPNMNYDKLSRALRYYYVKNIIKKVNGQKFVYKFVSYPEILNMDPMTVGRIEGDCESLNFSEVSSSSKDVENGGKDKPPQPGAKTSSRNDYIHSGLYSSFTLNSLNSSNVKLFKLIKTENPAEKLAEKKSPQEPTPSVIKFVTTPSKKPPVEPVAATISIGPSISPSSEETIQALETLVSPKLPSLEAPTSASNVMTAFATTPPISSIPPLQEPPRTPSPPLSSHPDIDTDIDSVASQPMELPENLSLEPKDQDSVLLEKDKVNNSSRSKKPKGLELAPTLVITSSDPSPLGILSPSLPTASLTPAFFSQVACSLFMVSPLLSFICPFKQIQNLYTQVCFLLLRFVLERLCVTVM
# Procedure, shortened: as §1
# [16] = molecular target: T10, ETV2 (Homo sapiens, UniProt O00321 1-342); conditions: protein: recombinant; tags: N-terminal GST; dsDNA, one strand shown
# T10 sequence: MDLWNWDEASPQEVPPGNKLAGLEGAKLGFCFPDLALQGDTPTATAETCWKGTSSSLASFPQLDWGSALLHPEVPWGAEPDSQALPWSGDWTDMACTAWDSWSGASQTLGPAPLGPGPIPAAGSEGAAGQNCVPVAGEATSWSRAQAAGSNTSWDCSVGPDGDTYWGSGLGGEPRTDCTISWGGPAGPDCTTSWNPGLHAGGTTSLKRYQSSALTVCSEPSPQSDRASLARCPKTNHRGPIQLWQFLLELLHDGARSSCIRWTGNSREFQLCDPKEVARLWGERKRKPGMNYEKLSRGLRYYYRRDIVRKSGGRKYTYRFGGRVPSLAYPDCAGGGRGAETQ
# Procedure, shortened: as §1
# [17] = molecular target: T11, ELF3 (Homo sapiens, UniProt P78545 1-371); conditions: protein: recombinant; tags: N-terminal GST; dsDNA, one strand shown
# T11 sequence: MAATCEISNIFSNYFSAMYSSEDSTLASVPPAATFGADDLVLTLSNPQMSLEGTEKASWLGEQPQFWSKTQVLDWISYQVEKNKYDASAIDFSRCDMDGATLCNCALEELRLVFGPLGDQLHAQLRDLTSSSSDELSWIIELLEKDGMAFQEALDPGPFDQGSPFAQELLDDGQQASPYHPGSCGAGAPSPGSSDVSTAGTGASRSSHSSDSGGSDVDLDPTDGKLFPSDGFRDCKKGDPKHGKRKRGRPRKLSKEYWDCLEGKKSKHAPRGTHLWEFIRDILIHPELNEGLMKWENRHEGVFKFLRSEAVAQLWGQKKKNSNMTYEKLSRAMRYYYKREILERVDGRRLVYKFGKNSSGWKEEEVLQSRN
# Procedure, shortened: as §1
# [18] = molecular target: CRX (Homo sapiens, UniProt O43186 1-299); conditions: protein: recombinant; tags: N-terminal GST; dsDNA, one strand shown
# Procedure, shortened: as §1
# [19] = molecular target: ETV1 (Homo sapiens, UniProt P50549 1-477); conditions: protein: recombinant; tags: N-terminal GST; dsDNA, one strand shown
# Procedure, shortened: as §1
# Chain of ELF4 (Q99607 whole entry): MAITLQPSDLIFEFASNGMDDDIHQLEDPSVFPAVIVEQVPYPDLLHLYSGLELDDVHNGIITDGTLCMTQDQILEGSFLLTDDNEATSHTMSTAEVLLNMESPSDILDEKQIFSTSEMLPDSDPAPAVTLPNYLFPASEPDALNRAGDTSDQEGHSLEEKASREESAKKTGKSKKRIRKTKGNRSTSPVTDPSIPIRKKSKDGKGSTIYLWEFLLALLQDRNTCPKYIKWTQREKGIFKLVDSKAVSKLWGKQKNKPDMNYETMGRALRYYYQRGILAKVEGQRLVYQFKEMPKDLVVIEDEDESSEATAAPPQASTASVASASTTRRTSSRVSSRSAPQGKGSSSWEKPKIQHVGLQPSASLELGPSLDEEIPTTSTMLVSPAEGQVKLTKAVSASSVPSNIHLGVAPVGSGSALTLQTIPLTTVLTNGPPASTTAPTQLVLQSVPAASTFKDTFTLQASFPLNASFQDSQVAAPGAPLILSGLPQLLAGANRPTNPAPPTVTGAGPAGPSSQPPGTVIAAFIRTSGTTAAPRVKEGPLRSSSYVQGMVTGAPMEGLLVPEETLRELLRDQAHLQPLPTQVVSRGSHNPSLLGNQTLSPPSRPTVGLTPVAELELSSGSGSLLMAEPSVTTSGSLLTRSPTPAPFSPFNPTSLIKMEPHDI
# Chain of HSF1 (Q00613 whole entry): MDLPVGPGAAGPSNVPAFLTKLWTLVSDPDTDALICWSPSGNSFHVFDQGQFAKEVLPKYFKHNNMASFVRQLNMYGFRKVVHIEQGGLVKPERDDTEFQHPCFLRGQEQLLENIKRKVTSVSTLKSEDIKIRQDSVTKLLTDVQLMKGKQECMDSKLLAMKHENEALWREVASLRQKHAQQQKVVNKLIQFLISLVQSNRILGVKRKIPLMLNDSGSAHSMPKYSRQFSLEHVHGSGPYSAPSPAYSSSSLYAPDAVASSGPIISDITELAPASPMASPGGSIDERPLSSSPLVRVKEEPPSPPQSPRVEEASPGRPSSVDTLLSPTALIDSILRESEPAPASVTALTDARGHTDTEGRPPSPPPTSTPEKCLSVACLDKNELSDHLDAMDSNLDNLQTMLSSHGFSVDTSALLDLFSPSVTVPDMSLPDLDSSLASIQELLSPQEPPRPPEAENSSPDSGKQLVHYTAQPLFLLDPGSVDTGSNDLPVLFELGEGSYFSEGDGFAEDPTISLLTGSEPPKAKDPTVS
# Chain of ETV5 (P41161 whole entry): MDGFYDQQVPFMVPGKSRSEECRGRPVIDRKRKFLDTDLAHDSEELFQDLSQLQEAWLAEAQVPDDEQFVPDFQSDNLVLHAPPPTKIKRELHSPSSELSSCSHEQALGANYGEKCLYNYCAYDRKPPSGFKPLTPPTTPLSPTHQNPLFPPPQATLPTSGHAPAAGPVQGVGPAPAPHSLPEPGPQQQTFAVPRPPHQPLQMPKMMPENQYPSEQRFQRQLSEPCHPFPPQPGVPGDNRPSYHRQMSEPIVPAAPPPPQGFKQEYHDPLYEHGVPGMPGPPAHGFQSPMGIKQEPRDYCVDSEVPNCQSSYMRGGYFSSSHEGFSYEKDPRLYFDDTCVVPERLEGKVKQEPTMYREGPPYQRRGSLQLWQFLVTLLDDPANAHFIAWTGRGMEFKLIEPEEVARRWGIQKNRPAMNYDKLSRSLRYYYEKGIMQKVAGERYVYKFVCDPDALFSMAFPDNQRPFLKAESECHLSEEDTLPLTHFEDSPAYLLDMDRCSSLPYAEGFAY
# Chain of SPIB (Q01892 whole entry): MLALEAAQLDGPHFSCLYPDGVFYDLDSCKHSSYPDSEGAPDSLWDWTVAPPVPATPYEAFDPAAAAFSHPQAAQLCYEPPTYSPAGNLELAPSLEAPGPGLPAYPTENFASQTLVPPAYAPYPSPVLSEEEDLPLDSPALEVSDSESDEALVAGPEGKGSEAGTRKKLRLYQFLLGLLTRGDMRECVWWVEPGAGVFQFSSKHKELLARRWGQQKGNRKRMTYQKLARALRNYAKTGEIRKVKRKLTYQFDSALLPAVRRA
# Chain of ELF1 (P32519 whole entry): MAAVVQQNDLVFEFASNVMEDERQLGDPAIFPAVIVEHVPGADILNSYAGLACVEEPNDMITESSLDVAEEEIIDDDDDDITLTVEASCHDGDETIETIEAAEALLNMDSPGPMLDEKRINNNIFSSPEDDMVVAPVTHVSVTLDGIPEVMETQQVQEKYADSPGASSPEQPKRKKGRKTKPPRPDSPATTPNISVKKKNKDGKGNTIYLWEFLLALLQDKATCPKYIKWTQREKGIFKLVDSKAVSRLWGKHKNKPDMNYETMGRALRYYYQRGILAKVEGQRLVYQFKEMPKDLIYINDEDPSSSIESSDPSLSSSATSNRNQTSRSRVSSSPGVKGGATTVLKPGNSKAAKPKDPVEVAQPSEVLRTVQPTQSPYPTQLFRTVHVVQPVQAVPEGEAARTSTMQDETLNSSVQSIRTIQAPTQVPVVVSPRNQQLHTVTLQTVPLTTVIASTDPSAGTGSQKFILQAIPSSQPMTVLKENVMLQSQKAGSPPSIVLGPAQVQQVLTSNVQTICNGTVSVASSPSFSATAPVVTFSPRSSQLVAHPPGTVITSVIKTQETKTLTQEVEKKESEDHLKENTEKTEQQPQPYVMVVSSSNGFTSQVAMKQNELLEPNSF
# Chain of CRX (O43186 whole entry): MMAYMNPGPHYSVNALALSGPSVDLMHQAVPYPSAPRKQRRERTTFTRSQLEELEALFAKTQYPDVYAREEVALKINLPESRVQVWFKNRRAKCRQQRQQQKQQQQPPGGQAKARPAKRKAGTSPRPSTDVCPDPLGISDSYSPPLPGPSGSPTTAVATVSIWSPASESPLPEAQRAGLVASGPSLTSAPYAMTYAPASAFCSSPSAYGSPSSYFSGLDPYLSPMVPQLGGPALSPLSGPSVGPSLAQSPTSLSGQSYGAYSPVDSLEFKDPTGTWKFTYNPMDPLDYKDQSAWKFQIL
# Chain of ETV1 (P50549 whole entry): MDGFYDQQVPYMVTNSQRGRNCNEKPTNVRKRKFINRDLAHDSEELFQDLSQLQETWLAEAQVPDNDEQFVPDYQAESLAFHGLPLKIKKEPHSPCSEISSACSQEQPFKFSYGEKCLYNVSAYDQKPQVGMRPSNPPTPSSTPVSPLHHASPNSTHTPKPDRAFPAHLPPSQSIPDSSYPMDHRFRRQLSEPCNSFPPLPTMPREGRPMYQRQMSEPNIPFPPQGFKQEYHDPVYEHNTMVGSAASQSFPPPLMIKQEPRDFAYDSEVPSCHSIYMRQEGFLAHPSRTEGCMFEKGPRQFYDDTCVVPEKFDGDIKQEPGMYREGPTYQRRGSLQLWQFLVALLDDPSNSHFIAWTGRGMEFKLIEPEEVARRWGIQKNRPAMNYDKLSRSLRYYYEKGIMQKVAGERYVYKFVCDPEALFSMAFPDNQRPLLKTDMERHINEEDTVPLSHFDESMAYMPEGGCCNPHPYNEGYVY
sequence,measurement,setting,value
AATCCG,binding signal,[1],"1.53 fold enrichment (6-mer frequency, TF over GST control)"
same,binding signal,[2],"1.62 fold enrichment (6-mer frequency, TF over GST control)"
same,binding signal,[3],"1.44 fold enrichment (6-mer frequency, TF over GST control)"
same,binding signal,[4],"1.84 fold enrichment (6-mer frequency, TF over GST control)"
same,binding signal,[5],"1.5 fold enrichment (6-mer frequency, TF over GST control)"
same,binding signal,[6],"1.55 fold enrichment (6-mer frequency, TF over GST control)"
same,binding signal,[7],"1.59 fold enrichment (6-mer frequency, TF over GST control)"
same,binding signal,[8],"1.68 fold enrichment (6-mer frequency, TF over GST control)"
same,binding signal,[9],"1.5 fold enrichment (6-mer frequency, TF over GST control)"
same,binding signal,[10],"2.44 fold enrichment (6-mer frequency, TF over GST control)"
same,binding signal,[11],"1.65 fold enrichment (6-mer frequency, TF over GST control)"
same,binding signal,[12],"2.09 fold enrichment (6-mer frequency, TF over GST control)"
same,binding signal,[13],"1.48 fold enrichment (6-mer frequency, TF over GST control)"
same,binding signal,[14],"1.46 fold enrichment (6-mer frequency, TF over GST control)"
same,binding signal,[15],"1.33 fold enrichment (6-mer frequency, TF over GST control)"
same,binding signal,[16],"1.47 fold enrichment (6-mer frequency, TF over GST control)"
same,binding signal,[17],"1.32 fold enrichment (6-mer frequency, TF over GST control)"
same,binding signal,[18],"3.2 fold enrichment (6-mer frequency, TF over GST control)"
same,binding signal,[19],"1.43 fold enrichment (6-mer frequency, TF over GST control)"
